# Results as given in PubChem BioAssay (NCI).
# Values joined by “and” are separate entries in the source; they are usually repeats but may differ in a detail not shown here. Equal entries are not always repeated. About 83,000 compounds went through this panel and 20% of them were active in at least one assay; those are over-represented in the sample as a whole.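 Interpretation: 100, growth as untreated; towards 0, rising growth inhibition; 0, no net growth; 0 to -100, cell death. Compounds scoring below 10 were considered active.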 A number with no mark means an inactive call. Active and inactive are the calls of the source.
# System: HL-60(TB) leukemia
# Assay: NCI-60 one-dose screen, 48 h (100 = growth as untreated, 0 = no growth, -100 = all killed)
# Settings: 10 µM unless noted
row,Structure (SMILES),growth
1,CCOC(=O)C1=C(N)N(c2ccccc2)C2=C(C(=O)CC(C)(C)C2)C1c1ccc(Cl)cc1Cl (stereo not given),1.24% (active)
2,Cc1ccccc1[C@H]1C(C(=O)c2ccc(Cl)cc2)C2(N[C@@H]1c1ccccc1)C(=O)Nc1ccc(Cl)cc12 (stereo not given in full),-32.2% (active)
3,CCC1(OC(=O)c2ccccc2SSCCOC(=O)CCCCC2SCC3NC(=O)NC32)C(=O)OCc2c1cc1n(c2=O)Cc2cc3ccccc3nc2-1 (stereo not given),76.7%
4,O=C(c1ccc(O)cc1)C1[C@H](c2ccccc2Br)[C@@H](c2ccccc2)NC12C(=O)Nc1ccc(Br)cc12 (stereo not given in full),33.6%
5,COC(=O)/C=C/c1cccc2c1C(=O)NC(C)(c1cc3ccccc3oc1=O)N2 (stereo not given),40%
6,COc1cccc(NC(=O)c2ccc(NC(=O)CCl)s2)c1,-28.2% (active)
7,Cc1sc(C(NC(=O)OCCn2c([N+](=O)[O-])cnc2C)C(F)(F)Cl)nc1-c1ccc(OC(F)(F)F)cc1 (stereo not given),-6.23% (active)
8,CN1C(=O)/C(=C\C(=O)c2cc3ccccc3oc2=O)c2ccccc21,79.3%
9,C/C(=N\NC(N)=S)c1ccc(Nc2nc(SC(C)C)nc(-c3ccccc3)c2C#N)cc1,89.9%
10,Cc1cccc2cc(-c3cc(-c4ccccc4)nc(=O)[nH]3)c(Cl)nc12,55.3%
11,CC(C)C[C@H](NC(=O)CNC(=O)C[C@H]1O[C@@H]2OC3(C)CC[C@H]4[C@H](C)CC[C@@H]([C@H]1C)[C@@]24O3)B(O)O,3.8% (active)
12,Oc1cncc(-c2ccc3ncnc(N4CCc5cc(F)c(Cl)cc54)c3c2)c1,84.7%
13,Cc1ccc(-c2ccc(SCC(=O)Nc3ccc(Cl)c(C(F)(F)F)c3)nn2)cc1,-22.3% (active)
14,O=C(CN1C(=O)/C(=C/c2ccccc2Cl)SC1=S)N1CCOCC1,90.2%
15,O=C1CCC(N2C(=O)c3cccc(NCCCCCC(=O)N4CCN(c5ccc6nc7c(nc6c5C(F)(F)F)C(=O)c5ncccc5C7=O)CC4)c3C2=O)C(=O)N1 (stereo not given),-25.2% (active)
16,COc1ccc(N2N=C(c3ccc4c(c3)OCCO4)CC2c2cccc(NC(=O)CCCNS(=O)(=O)c3ccc(F)cc3)c2)cc1 (stereo not given),80.5%
17,O=C(COc1ccc(NC(=O)Nc2ccc(Cl)c(Cl)c2)cc1)N=Nc1c(O)[nH]c2ccc([N+](=O)[O-])cc12,92.4%
18,COc1ccc(/C=C/c2nc3ccccc3n3c(-c4cccc([N+](=O)[O-])c4)nnc23)cc1,-49.3% (active)
19,CCCCSc1nc(NCCc2c[nH]c3ccccc23)c(C#N)c(-c2ccccc2)n1,45.8%
20,COc1cccc2nc(Nc3cccc(NC(=O)c4ccc(CN5CCN(C)CC5)c(C(F)(F)F)c4)c3)ccc12,-53.1% (active)

row,Structure (SMILES),growth
1,COc1ccc2nc(NC(=O)c3ccc(N(C)C)cc3)sc2c1,51.5%
2,CCCn1c(=O)c2[nH]c(-c3ccc(OCc4nc5ccc(C)cc5[nH]4)cc3)nc2n(CCC)c1=O,4.56% (active)
3,O=C(Cn1c2c(sc1=O)[C@H]1[C@@H](O)[C@@H](O)[C@H](O)[C@@H]1CS2)N1CCOCC1,109%
4,Cn1cc(-c2cc(N)n3nc(-c4c[nH]c5ccc(F)cc45)cc3n2)c2cc(Br)cnc21,33.2%
5,COc1cc2oc(-c3cccc(C(=O)Nc4ccc(Cl)cc4)c3)cc(=O)c2c(OCCNC(=O)[C@@H](N)CCC(=O)O)c1OC,81.6%
6,COc1ccc(CN2[C@H](C(=O)NCCCCCCC(=O)NO)Cc3c([nH]c4ccccc34)[C@H]2C2CC2)cc1,3.44% (active)
7,COc1ccc(N=Nc2c(N)nn3c(-c4ccc([N+](=O)[O-])cc4)ccnc23)cc1,85.7%
8,Cc1ccc2sc3c(c2c1)Oc1nc[nH]c(=O)c1C3c1cccc(F)c1 (stereo not given),99.3%
9,O=C(CNc1nc(-c2ccccc2)cs1)Nc1ccccc1,-30.5% (active)
10,O=C(Cn1c(/C=C/c2ccccc2)nc2ccccc2c1=O)Nc1ccccc1,64.7%
11,N#Cc1c(-c2ccc(Cl)cc2)nc2n[nH]c(-c3ccc(Cl)cc3)c2c1-c1cccs1,23.7%
12,Cc1cc2nc3c4ccccc4n(CCNCCN(C)C)c3nc2cc1C,-0.721% (active)
13,COc1cc2c(c(OC)c1OC)C(=O)CC(c1cccc(NC(=O)c3cc(NC(=O)[C@H](C)N)ccc3Cl)c1)O2 (stereo not given in full),2.28% (active)
14,O=C(Nc1ccccc1)N1CCN(c2cc(-c3cn(-c4ccccc4)nc3-c3cccc(O)c3)ccn2)CC1,23.3%
15,Nc1cccc(-n2c(COc3ccc(I)cc3)nc3ccccc32)c1,118% and 98%
16,COc1ccc2[nH]c(O)c(N=NC(=O)Cn3c(-c4ccccc4)nc4cc(C)ccc43)c2c1,-50.8% (active)
17,O/N=C(\CSc1nnc(-c2c[nH]c3ccccc23)n1-c1ccccc1)c1ccc(Cl)cc1,-25.9% (active)
18,O=C1CCC(N2C(=O)c3cccc(NCCOCCOCCOCCC(=O)NCCCC(=O)NC(c4ccc5c(c4)OCO5)c4cc(Cl)c5cccnc5c4O)c3C2=O)C(=O)C1 (stereo not given),-14.1% (active)
19,O=C(COc1ccc(NC(=O)Nc2ccc(Cl)c(Cl)c2)cc1)N=Nc1c(O)[nH]c2ccccc12,40.1%
20,O=C(c1ccc([N+](=O)[O-])c([N+](=O)[O-])c1O)n1[nH]c(=O)c2ccccc2c1=O,44.6%
